Screening data from PubChem BioAssay.
Most compounds without a hit are left out; they make up all but 2.2% or so of the library.
DENV2 CPE rescue: inhibitors of DENV2 cytopathic effect, primary screen, cell-based, plate reader, single concentration. DENV2-infected cells, cytopathic effect rescue. AID 651640, 2012. CPE inhibition, % at 9.99 µM. actives 1.7% (n = 350,000); in the data active = CPE inhibition above about 20%, passing the limit was not always enough; inconclusive = no clear call, values can overlap the other calls; tested in BHK-21 cells
miR122 inh: miR-122 Renilla sensor signal increase in Huh7, primary screen, miR-122 inhibitor project, cell-based, single point, plate reader; Huh7 miR-122 Renilla luciferase sensor, 48 h; neutral wells = 0, positive control = 100; actives 0.3% (n = 340,000); activation (reporter increase), % at 12.5 µM;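 active = mean replicate activation score at least 90 and every replicate individually at or above 90; inconclusive = only one of the two criteria met; inactive = neither criterion met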;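 also: higher luciferase means less miR-122 activity so hits act as miR-122 inhibitors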
PvdQ acylase: P. aeruginosa PvdQ acylase inhibitors, primary screen, biochemical, fluorescence, plate reader and imaging, single point; PvdQ acylase [Pseudomonas aeruginosa LESB58]; purified PvdQ acylase; inhibition, % at 10 µM; actives 0.063% (n = 340,000); AID 488965, 2010; in the data active = inhibition above about 30%, passing the limit was not always enough; inconclusive = no clear call, values can overlap the other calls
PGC1a acetyl inh: inhibitors of PGC1a acetylation signal, primary screen, cell-based, U2OS, AlphaScreen, inhibitor mode; actives 0.17% (n = 350,000); AlphaScreen anti-acetyl-lysine; with virally co-expressed GCN5 acetyltransferase; inhibition, % at 15.6 µM;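 active = every replicate shows inhibition of at least 40%; inconclusive = mean inhibition at least 40% but some replicate below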
C2C12 statin: suppressors of statin myotoxicity in C2C12 myotubes, primary screen, cell-based, single point, plate reader; C2C12 myotubes + simvastatin, ATP luminescence, 48 h; scaled: DMSO 0, geranylgeraniol control 100; rescue of ATP level, % at 7.49 µM; actives 0.78% (n = 330,000); AID 602340, 2012;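 active = mean ATP rescue above about 67%, or every replicate alone reaching that limit, limit read from the data, passing the limit was not always enough; inconclusive = no clear call, values can overlap the other calls; inactive = mean under the limit and some replicate under it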;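 also: myotubes were challenged with 10 µM simvastatin during compound exposure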
A number is an active result; . = inactive; ? = inconclusive; / = no result shown; ! = a repeat was not active.

SMILES	DENV2 CPE rescue	miR122 inh	PvdQ acylase	PGC1a acetyl inh	C2C12 statin
C/C=C/c1ccc([C@H]2[C@@H](CO)N3CCCCN(C)C[C@H]23)cc1	54	.	/	.	.
CC1(C)OC(=O)C2=C(C[C@@H](C3CCCC3)O[C@H]2CCc2cccc(Cl)c2)O1	.	/	/	/	/
CO[C@H]1CN(C)C(=O)c2ccc(NC(=O)C3CCC3)cc2OC[C@H](C)N(Cc2nccs2)C[C@@H]1C	.	.	/	/	.
O=C(CC1S/C(=N/N=C/c2c[nH]c3ccc(OCc4ccccc4)cc23)NC1=O)Nc1ccccc1 (centres undefined)	/	/	.	/	/
CCCN1CCC(=O)N([C@H](COc2ccccc2)CC(C)C)CC1	.	.	.	.	.
Cc1ccc2oc(=S)n(C)c2c1	/	/	.	/	/
CCOC(=O)c1cc(-c2cccc([N+](=O)[O-])c2)on1	/	.	61.9	.	.
C[C@H](CO)N1C[C@H](C)[C@@H](CN(C)S(=O)(=O)c2ccc(Cl)cc2)Oc2c(NC(=O)NC3CCCCC3)cccc2C1=O	20.7	.	/	.	.
COc1ccc(NC(=O)N(C)C[C@@H]2Oc3ccc(NC(=O)NC(C)C)cc3CC(=O)N([C@@H](C)CO)C[C@H]2C)cc1	.	.	/	.	.
COc1ccc(Oc2cc(NN3CCCCC3)c([N+](=O)[O-])cc2[N+](=O)[O-])cc1OC	38	.	.	.	.
CCC(=O)Nc1ccc2c(c1)OC[C@H](C)N(CCC(F)(F)F)C[C@@H](C)[C@H](OC)CN(C)C2=O	24.1	.	/	/	.
O=c1ccc(-c2ccc(S(=O)(=O)Nc3cccc(Br)c3)o2)n[nH]1	27	.	.	.	.
CCN(c1ccccc1)S(=O)(=O)c1ccc(C(=O)N2CCOCC2)cc1	.	.	.	.	.
Cc1nc(S(=O)(=O)NC2CCN(Cc3ccc(OCCO)cc3)CC2)cn1C	.	/	/	.	/
CCCNC(=O)N1[C@H](CO)[C@H](c2ccccc2)[C@@H]1CNC(=O)c1ccccc1	33	.	/	.	.
Cc1ccc(S(=O)(=O)N2CCCNCC2)cc1	23	/	.	/	.
O=C(O)C1=C[C@H](C2CC2)C[C@H](OCc2ccc(CO)cc2)O1	22.3!	.	.	.	.
CNC(=O)C[C@H]1CC[C@@H]2[C@H](COC[C@@H](O)CN2C(=O)Nc2ccc3c(c2)OCO3)O1	102	.	/	.	.
Nc1[nH]c(C(=O)c2ccccc2)c(-c2ccc(Cl)cc2)c1C(=O)c1c[nH]c2ccc(F)cc12	.	/	/	/	/
O=C(O)C[C@@H]1C=C[C@H](NC(=O)Nc2cc(F)ccc2F)[C@@H](CO)O1	.	/	/	.	.
O=S(=O)(c1cccc2nsnc12)N1CCOCC1	/	.	.	.	114
CC(=O)N1CC2(C1)[C@@H](c1ccccc1)[C@@H](CO)N2C(=O)Cc1ccccc1	.	/	/	.	/
COCCNC(=O)C1(C)CCCN(C(=O)c2ccccc2)C1 (centres undefined)	33	/	/	/	.
O=C(C[C@H]1C=C[C@H](NC(=O)C2CC2)[C@H](CO)O1)NCc1ccccc1Cl	.	.	/	.	.
Cc1nccn1CC(O)COc1ccc(Cl)cc1Cl (centres undefined)	31	.	.	.	.
SMILES	DENV2 CPE rescue	miR122 inh	PvdQ acylase	PGC1a acetyl inh	C2C12 statin
CCCNC(=O)N1[C@H](CNC(=O)c2cccc(F)c2)[C@@H](c2ccccc2)[C@@H]1CO	43	.	/	.	.
C[C@@H](NC(=O)C[C@@H]1C=C[C@@H](NC(=O)C2CC2)[C@@H](CO)O1)c1ccccc1	.	/	/	.	.
O=C(NC1CCCCC1)N[C@@H]1C=C[C@@H](CC(=O)N2CCOCC2)O[C@@H]1CO	.	/	/	.	.
O=C(NC1CCCC1)N[C@H]1C=C[C@@H](CC(=O)N2CCOCC2)O[C@@H]1CO	36	.	/	.	.
C[C@@H]1CN([C@@H](C)CO)C(=O)c2cc(NS(=O)(=O)c3ccccc3)ccc2O[C@@H](C)CCCCO[C@@H]1CN(C)C(=O)Nc1ccc(C(F)(F)F)cc1	.	.	/	.	/
CC(C)NC(=O)Nc1ccc2c(c1)CC(=O)N([C@H](C)CO)C[C@@H](C)[C@@H](CN(C)C(=O)NC1CCCCC1)O2	.	.	/	.	.
C[C@@H](NC(=O)C[C@H]1CC[C@H]2[C@@H](COC[C@H](O)CN2C(=O)Nc2cccc(Cl)c2)O1)c1ccccc1	.	.	/	.	.
CN1C(=O)c2cc(NC(=O)c3cccc(F)c3)ccc2OC[C@@H]2O[C@@H](CC(=O)O)CC[C@H]21	.	.	/	.	.
N#C[C@@H]1[C@H](c2ccccc2C2=CCCC2)[C@@H](CO)N1C(=O)C1CCCC1	.	/	/	.	/
Cc1cccc(S(=O)(=O)Nc2cccc(-c3cn4ccsc4n3)c2)c1	/	.	.	.	.
Cc1n[nH]c(=O)c2c(NC(=O)CSc3nnc(C4CC4)n3C)oc(C)c12	39.1	/	.	/	/
CCN1C(=O)[C@@H]2[C@@H]3CN(S(=O)(=O)c4ccc(C)cc4)[C@@H](c4ccccc4F)[C@@H]3C(=O)C[C@@H]2C1=O	21	.	/	.	.
C[C@H]1CCCCO[C@@H](CN(C)Cc2ccncc2)[C@@H](C)CN([C@@H](C)CO)C(=O)c2cc(NC(=O)Nc3ccc(C(F)(F)F)cc3)ccc2O1	.	.	/	.	/
CC(C)NC(=O)N(C)C[C@H]1Oc2ccc(NC(=O)CCC(F)(F)F)cc2C(=O)N([C@@H](C)CO)C[C@@H]1C	23.2	.	/	.	.
CCCNC(=O)NC[C@H]1[C@H](c2ccc(C3=CCCCC3)cc2)[C@@H](CO)N1C(C)=O	22	.	/	.	.
CC(=O)n1cc([C@H]2C=C(C(=O)N3CCN(Cc4ccc5c(c4)OCO5)CC3)O[C@@H](OCc3ccc(CO)cc3)C2)c2ccccc21	24	.	.	.	.
COc1ccc(NC(=O)Nc2ccc3c(c2)C(=O)N([C@H](C)CO)C[C@H](C)[C@@H](CN(C)C(=O)Nc2c(C)noc2C)OCCCC[C@@H](C)O3)cc1	.	.	/	.	/
CC(O)CNC1c2ccccc2CC1O (centres undefined)	63	.	.	.	.
CCOc1ccc(CNC2CCCc3ccccc32)cc1 (centres undefined)	.	/	38	.	/
CCOC(=O)c1cnc(-c2ccccc2)nc1N	.	.	77.5	.	.
CNc1ccc2ncc(-c3ccc(OC)c(OC)c3)n2n1	.	.	/	58	.
C[C@H]1CN([C@@H](C)CO)C(=O)c2cc(NC(=O)Cc3cn(C)c4ccccc34)ccc2O[C@H]1CN(C)Cc1ccc(C(=O)Nc2ccccc2N)cc1	.	.	/	.	86
C#CCOCCOCCOCCNc1nc(N2CCN(C(=O)[C@H]([C@@H](C)CC)n3cc([C@@H](N)Cc4ccc(O)cc4)nn3)CC2)nc(N2CCN(C(=O)[C@H](Cc3ccc(O)cc3)n3cc([C@@H](N)CC(C)C)nn3)CC2)n1	.	.	.	.	.
Cc1ncc(CN2CCN(Cc3ccc(F)cc3)C(CCO)C2)s1 (centres undefined)	.	.	39	.	.
COc1ccc2c3c(n(C)c2c1)[C@@H](CO)N(CC1CC1)CC31CN(C(=O)CC2CC2)C1	21	/	/	.	/
C[C@H](CO)N1C[C@H](C)[C@H](CN(C)CC2CC2)Oc2ccc(NC(=O)Nc3ccc(F)cc3)cc2CC1=O	42	.	/	.	.
CCCNC(=O)c1cc2c(c(-c3cccc(-c4ccncc4)c3)n1)[C@H](CCO)N(S(=O)(=O)CC)C2	.	/	/	.	/
